# Assay results: PubChem BioAssay (NCI)
# About 83,000 compounds went through this panel and 20% of them were active in at least one assay; those are over-represented in the sample as a whole.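 Percent growth is the endpoint: 0 to 100 indicates growth inhibition (40 means 60% inhibition), 0 means no net growth, and negative values indicate cell death.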 Unmarked numbers belong to inactive results. Calls of active or inactive are those of the source. How the source made its calls: active means growth percent below 10; inactive means the rest.
# Columns and labels:
# Experiment in all cases: NCI-60 one-dose screen, 48 h (100 = growth as untreated, 0 = no growth, -100 = all killed)
# Settings in all cases: 10 µM
# [1] = test system: SR leukemia
# [2] = test system: RPMI-8226 leukemia
# [3] = test system: OVCAR-8 ovarian
# [4] = test system: OVCAR-5 ovarian
# [5] = test system: OVCAR-4 ovarian
# [6] = test system: SK-OV-3 ovarian
# [7] = test system: OVCAR-3 ovarian
# [8] = test system: HS 578T breast
# [9] = test system: NCI/ADR-RES ovarian
# [10] = test system: T-47D breast
# [11] = test system: BT-549 breast
# [12] = test system: MDA-MB-435 melanoma
# [13] = test system: SW-620 colon
# [14] = test system: MCF7 breast
# [15] = test system: HCT-116 colon
# [16] = test system: KM12 colon
# [17] = test system: HCC-2998 colon
# [18] = test system: IGROV1 ovarian
SMILES,growth [1],growth [2],growth [3],growth [4],growth [5],growth [6],growth [7],growth [8],growth [9],growth [10],growth [11],growth [12],growth [13],growth [14],growth [15],growth [16],growth [17],growth [18]
CCOC(=O)Cn1c(=O)c2sc3ncccc3c2n2nnc(-c3ccccc3)c12,93.5%,94.7%,102%,105%,101%,94%,120%,112%,105%,94.3%,98.2%,104%,119%,79.8%,91.5%,114%,,
CC(C)C[C@H](NC(=O)Cn1cccc(CNC(=O)c2ccccc2)c1=O)B(O)O,16.4%,0.606% (active),54.4%,38.8%,36.7%,58.5%,-43.2% (active),16.6%,103%,-18.5% (active),24.1%,-54.5% (active),6.53% (active),30.2%,2.43% (active),-12.5% (active),-34.8% (active),
O=C1CC(SC(=S)C2CCCC2=O)C(=O)N1 (centres undefined),89.9%,100%,96.3%,109%,106%,105%,109%,104%,104%,93.9%,100%,114%,110%,90.8%,99.2%,,108%,
COc1ccc2c(c1)C(=O)/C(=C/c1cccc(OCC(=O)c3ccc([N+](=O)[O-])cc3)c1)CO2,-64.1% (active),-50.5% (active),2.15% (active),57.3%,74%,90.7%,58.4%,-26.8% (active),-29.2% (active),50.3%,-34.5% (active),24.4%,-89% (active),-35.9% (active),-74.2% (active),-87.9% (active),,
CC(C1=C(CN(C(=O)Cc2cn(-c3ccccc3)nc2-c2ccc(Cl)cc2)C(C)C)Cc2ccccc21)c1ccccn1 (centres undefined),37.4%,36.5%,81.7%,85%,54.8%,65.4%,62.4%,80.7%,61.1%,40.6%,88%,70.1%,75.8%,41.2%,31.9%,54.8%,68%,
CC(C)(O)CCl,111%,113%,102%,108%,129%,119%,114%,96%,108%,116%,116%,102%,99.5%,100%,110%,107%,109%,
COc1cc(-c2ccc(N=Nc3ccc4c(S(=O)(=O)O)ccc(N)c4c3O)c(OC)c2)ccc1N=Nc1ccc2c(S(=O)(=O)O)ccc(N)c2c1O,146%,115%,99.6%,111%,98.4%,91.4%,109%,124%,109%,105%,117%,,109%,95.6%,114%,114%,114%,
COc1cc(-c2nc3ccccc3o2)cc(CN2CCCCC2)c1O,31.7%,45.1%,71.1%,110%,,118%,59%,60.3%,79.7%,86.6%,67.2%,-79.9% (active),64.6%,50.8%,57.2%,44.9%,97.7%,82.1%
C[C@@H](O)[C@H]1C(=O)N2C(C(=O)O)=C(SCCN=CN)C[C@H]12,-5.48% (active),-3.62% (active),-10.1% (active),3.52% (active),,2.23% (active),-15% (active),24.3%,-13.9% (active),-6.42% (active),18.9%,-9.18% (active),-0.331% (active),-6.51% (active),-24.8% (active),9.33% (active),0.878% (active),-5.16% (active)
COc1ccc2nc3cc(Cl)ccc3c(NCCCNCCO)c2c1,-8.29% (active),-12.1% (active),-23.2% (active),-9.73% (active),-35.9% (active),,,6.23% (active),62.4%,,5.74% (active),-69.1% (active),-2.84% (active),-18.6% (active),-50.4% (active),3.19% (active),-43.6% (active),2.85% (active)
CN(C)CCCOc1ccc(OCCCN(C)C)c2c1C(=O)c1ccccc1C2=O,2.73% (active),-20.6% (active),7.14% (active),8.93% (active),2.16% (active),13.8%,3.4% (active),23%,96.1%,-5.61% (active),,3.12% (active),3.12% (active),8.41% (active),8.36% (active),6.87% (active),,
Nc1nc(-c2ccc(Cl)cc2)cc(-c2cc3ccccc3oc2=O)n1,106%,98.6%,106%,108%,100%,,100%,107%,108%,,,104%,97.2%,79.8%,87.7%,103%,126%,55.1%
Nc1c(Br)cc(Br)c2c1[nH]c(=O)c1ccccc12,81.1%,96.2%,37.2%,72.8%,,16.1%,68.7%,30.5%,44.3%,39.2%,76.8%,93.3%,73.4%,22.1%,83.1%,101%,87.5%,58.4%
Cc1ccc(NCCN(C)CC(C)O)c2c(=O)c3ccccc3sc12 (centres undefined),2.49% (active),19%,33.9%,61.8%,,54.9%,66.7%,55.2%,44.7%,85.2%,84.4%,30%,23.6%,20%,18.5%,,15.4%,38.4%
CC(C)(C)c1ccc(S(=O)(=O)Oc2ccc(NC(=O)C3CCCCC3)cc2)cc1,42.6%,13.6%,51%,85.1%,47.5%,,40.7%,81.4%,29.8%,0.897% (active),51.8%,59.6%,51.9%,19.8%,30.8%,31.7%,51.8%,76.3%
COc1cc(-c2nn(-c3cccc(NC(=O)NCCNC(=O)c4cccc(C(F)(F)F)c4)c3)cc2-c2ccncc2)ccc1Cl,10.4%,21.4%,44.1%,85.1%,,49.9%,16.2%,24.1%,80.3%,52.7%,14.2%,-41.6% (active),36.1%,12.7%,24.4%,18.9%,67.3%,57.3%
Clc1ccc(C2=NN=C3C(Cc4ccccc4)=Nc4ccccc4N3C2)cc1,25.4%,49.4%,75.5%,90%,,112%,65.8%,90.1%,74.4%,95%,88.8%,73%,91.8%,88.7%,53.1%,63.6%,68.5%,83.8%
Cc1c[nH]c(=O)n(Cc2nnc(CCC(=O)c3nc4ccccc4[nH]3)o2)c1=O,4.57% (active),17.2%,21%,13.8%,,-7.95% (active),-14.8% (active),10.2%,90.7%,34.3%,18.9%,-45.8% (active),28.9%,9.44% (active),6.25% (active),,-27.9% (active),47.8%
